High-throughput results: PubChem BioAssay, National Center for Advancing Translational Sciences (NCATS)
PNC inhibitor: High Content Assay for Compounds that inhibit the Assembly of the Perinucleolar Compartment; PC3M PTB-GFP, PNC prevalence imaging, 16 h; stronger effect = lower value; hit rate 3.1% among 140,000; activity change (PNC), negative = inhibition, % at 10 µM;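 active = readout at or below -70, meaning at least 70% loss of cells showing the perinucleolar compartment, a nuclear body marking cancer cells; inconclusive = readout between -30 and a set limit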;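 note: plate controls were DMSO wells for no effect and camptothecin positive control wells for full effect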
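Read-out is percentage of cells bearing a perinucleolar compartment, from automated 20x imaging of fixed, Hoechst-stained PC3M PTB-GFP cells. Cells were seeded 4 h, then exposed 16 h to compound (23 nl of library stock) in duplicate plates.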
ALDH1A1 block: qHTS Assay for Inhibitors of Aldehyde Dehydrogenase 1 (ALDH1A1); Aldehyde dehydrogenase 1A1 (Homo sapiens), P00352; Purified ALDH1A1, NADH fluorescence, propionaldehyde substrate; Potency, µM (top dose mostly 75.3 µM), for the others: at the top dose activity, negative = inhibition, actives largely listed as inhibitors; hit rate 7.3% among 220,000; AID 1030, 2008;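 note: potency is the fitted concentration of half-maximal effect; plate controls were no enzyme wells and a reference inhibitor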
Target sequence (P00352 whole entry, looked up): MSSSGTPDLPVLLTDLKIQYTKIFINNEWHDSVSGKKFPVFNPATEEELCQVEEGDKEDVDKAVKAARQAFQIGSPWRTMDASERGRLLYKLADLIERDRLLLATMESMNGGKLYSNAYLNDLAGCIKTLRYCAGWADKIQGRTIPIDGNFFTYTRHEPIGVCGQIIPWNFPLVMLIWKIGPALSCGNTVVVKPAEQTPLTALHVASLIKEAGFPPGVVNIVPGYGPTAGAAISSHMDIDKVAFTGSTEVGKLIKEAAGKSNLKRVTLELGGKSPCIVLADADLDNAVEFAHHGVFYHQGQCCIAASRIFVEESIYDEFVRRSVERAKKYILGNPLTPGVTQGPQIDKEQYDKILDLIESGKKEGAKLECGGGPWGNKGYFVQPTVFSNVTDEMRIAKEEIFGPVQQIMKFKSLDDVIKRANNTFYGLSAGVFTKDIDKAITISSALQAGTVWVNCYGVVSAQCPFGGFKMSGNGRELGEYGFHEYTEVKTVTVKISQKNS
Lamin A splicing: qHTS Assay for Modulators of Lamin A Splicing. Potency, µM (series often up to 46.1 µM), without a hit: at the top dose ratio change, negative = inhibition, usual class: inhibitors. HeLa LMNA splicing GFP/RFP minigene ratio, 48 h. hit rate 0.01% among 200,000. AID 1487, 2009; active = well fitted inhibition curve with a large enough effect in the signal ratio, with a control signal flat, not every such curve was filed as active; inconclusive = small, poorly fitted or top-dose-only effect, or effect the other way, or a change in a side signal; the % refers to the signal ratio; note: potency is the fitted concentration of half-maximal effect
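Read-out is the ratio of GFP to DsRed2 object intensity, acquired by 488 nm laser-scanning cytometry on HeLa lamin A-EGFP minigene reporter cells. Compound incubation 48 hrs at 37 °C in Opti-MEM with 2% FBS; DMSO 0.5% final.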
12-hLO inh: qHTS Assay for Inhibitors of 12-hLO (12-human lipoxygenase); Potency, µM (titrated, usually from 57.1 µM), for the others: top-dose activity change, negative = inhibition, actives largely listed as inhibitors; purified 12-hLO, xylenol orange hydroperoxide absorbance; hit rate 0.12% among 150,000; Polyunsaturated fatty acid lipoxygenase ALOX12 (Homo sapiens), P18054; active = well fitted inhibition curve with a large enough effect; inconclusive = small, poorly fitted or top-dose-only effect; note: potency is the fitted concentration of half-maximal effect; nearly all actives have a fitted effect of over 55% in size
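150 nM 12hLO, 25 mM Hepes pH 7.0 + 0.01% Triton X-100; cpd preinc 15 min RT; 40 uM arachidonic acid, 30 min RT; Fe-XO 30 min; A573/A405 ratio as read-out.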
HPGD inh: qHTS Assay for Inhibitors of HPGD (15-Hydroxyprostaglandin Dehydrogenase); 15-hydroxyprostaglandin dehydrogenase [NAD(+)] (Homo sapiens), P15428; purified HPGD, NADH fluorescence kinetic, PGE2 substrate; Potency, µM, for the others: at the highest dose activity change, negative = inhibition, usual class: inhibitors; hit rate 4.3% among 150,000; AID 894, 2007; note: potency is the fitted concentration of half-maximal effect
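NADH formation kinetics: reaction with 30 uM PGE2 and 1 mM NAD+ (final), 20 nM enzyme, Tris-HCl pH 8 with Tween 20, after 15 min compound preincubation at room temperature. Fluorescence change, last versus first of five reads.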
The depositor's hits bear a star; [ ] = another dose, or the depositor's remark. In the library only some 10% were active in any assay of this set; here they are far more common. Unless noted, calls come from the whole dose curve; as a rule, active = well fitted inhibition curve with a large enough effect (not every such curve was filed as active); inconclusive = small, poorly fitted or top-dose-only effect, or another doubt; inactive = no such curve, though single readings can be large or run the other way. Unless noted, % is set by controls: 0 for no effect and ±100 for the full control effect.

Cc1cc(C)c(C(N)=O)c(Nc2cccc(Cl)c2)n1 was read as PNC inhibitor -100*, ALDH1A1 block 0%, Lamin A splicing -15%, 12-hLO inh -8% and HPGD inh -20%.
Cc1ccc(COn2c(-c3ccc(Cl)cc3Cl)nc3ncccc32)cc1 was read as PNC inhibitor 4, ALDH1A1 block 18µM*, Lamin A splicing -15%, 12-hLO inh -5% and HPGD inh 7%.
Screening O=C(Nc1cccc(S(=O)(=O)N2CCOCC2)c1)c1cc2c(s1)CCC2 returned PNC inhibitor inconclusive, ALDH1A1 block 3.2µM*, Lamin A splicing -21%, 12-hLO inh 2% and HPGD inh -9%.
CCCCOc1ccccc1C1C(C(=O)OC)=CN(CC)C=C1C(=O)OC was read as PNC inhibitor 28, ALDH1A1 block inconclusive, Lamin A splicing 10%, 12-hLO inh 0% and HPGD inh inconclusive.
For CC(C)N1C(=O)CC2(CC[N+](C)(CCOC(=O)C(c3ccccc3)c3ccccc3)CC2)C1=O (stereo unspecified) the results were PNC inhibitor -27, ALDH1A1 block 25µM*, Lamin A splicing 11%, 12-hLO inh -5% and HPGD inh inconclusive.
Screening CCOC(=O)c1cccc(NC(=O)CNS(=O)(=O)c2cccs2)c1 returned PNC inhibitor -100*, ALDH1A1 block -5%, Lamin A splicing -9%, 12-hLO inh -1% and HPGD inh -10%.
Screening COc1ccccc1CN(Cc1nc2ccccc2c(=O)[nH]1)C(=O)Nc1ccccc1C returned PNC inhibitor -115*, ALDH1A1 block inconclusive, Lamin A splicing 4%, 12-hLO inh 1% and HPGD inh -11%.
Screening CC(C)(C)N/N=C/c1cc(Cl)cc([N+](=O)[O-])c1O returned PNC inhibitor -9, ALDH1A1 block 8%, Lamin A splicing inconclusive, 12-hLO inh -19% and HPGD inh -26%.
O=[N+]([O-])c1ccc(/C=N/Nc2nc(N3CCCCCC3)nc(N3CCCCCC3)n2)o1 was read as PNC inhibitor -11, ALDH1A1 block 3%, Lamin A splicing 7%, 12-hLO inh -8% and HPGD inh -20%.
For Cc1cc(C(=O)CSc2nncs2)c(C)n1-c1c(C)n(C)n(-c2ccccc2)c1=O the results were PNC inhibitor 5, ALDH1A1 block -1%, Lamin A splicing 19%, 12-hLO inh -7% and HPGD inh -3%.
COC(=O)c1c(-c2ccc(F)cc2)noc1N was read as PNC inhibitor -89*, ALDH1A1 block 1%, Lamin A splicing inconclusive, 12-hLO inh 0% and HPGD inh -2%.
For CSc1nnc(C)c(/C=C/Nc2ccc(F)cc2)n1 the results were PNC inhibitor 28, ALDH1A1 block -7%, Lamin A splicing 4%, 12-hLO inh -4% and HPGD inh -15%.
Screening C/C=C/COC(=O)c1[nH]c2c(c1C)C(=O)CC(c1ccc(N(C)C)cc1)C2 (stereo unspecified) returned PNC inhibitor inconclusive, ALDH1A1 block 5µM*, Lamin A splicing -16%, 12-hLO inh 0% and HPGD inh -18%.
Screening N#CC1=C(N)NC(SCc2ccc(Br)cc2)=C(C#N)C12CCCCC2 returned PNC inhibitor 35, ALDH1A1 block inconclusive, Lamin A splicing -20%, 12-hLO inh -9% and HPGD inh -12%.
`Cc1ccc(C=Nc2ccccc2C(=O)Nc2ccccc2)cc1` gave PNC inhibitor 44, ALDH1A1 block inconclusive, Lamin A splicing 19%, 12-hLO inh 0% and HPGD inh inconclusive.
Screening CC(C)C(Nc1ccc(S(=O)(=O)N2CCOCC2)cc1[N+](=O)[O-])C(=O)O (stereo unspecified) returned ALDH1A1 block 1.3µM* and Lamin A splicing 10%[46 µM].
Screening S=C(c1ccc(-c2cccc(Cl)c2)o1)N1CCOCC1 returned PNC inhibitor 22, ALDH1A1 block 11µM*, Lamin A splicing 7%, 12-hLO inh -23% and HPGD inh 22µM*.
Screening O=C1C=CC2(OCCCO2)C(Br)=C1CO returned ALDH1A1 block 2% and HPGD inh inconclusive.
For COc1cc2nc(Cl)nc(N3CCN(C)CC3)c2cc1OC the results were ALDH1A1 block -9%.
Screening Clc1ccccc1-c1nnc2sc(-c3cccs3)nn12 returned PNC inhibitor -27, ALDH1A1 block 14µM*, Lamin A splicing inconclusive, 12-hLO inh 4% and HPGD inh 28µM*.
Screening O=C(NCc1ccco1)c1cccc2ccccc12 returned PNC inhibitor -19, ALDH1A1 block -7%, Lamin A splicing 1%, 12-hLO inh -2% and HPGD inh 14µM*.
For C=CCNC(=O)C(=O)N/N=C/c1cccc(Br)c1 the results were ALDH1A1 block 5% and Lamin A splicing 25%[46 µM].
`O=C(NCc1ccccc1Cl)c1ccc2c(=O)n(CCCN3CCCC3=O)c(=S)[nH]c2c1` gave PNC inhibitor 29, ALDH1A1 block 0.63µM*, Lamin A splicing 5%, 12-hLO inh 1% and HPGD inh -12%.
`Cc1ccc(OCCN2C(=O)c3ccccc3C2=O)cc1` gave PNC inhibitor inconclusive, ALDH1A1 block 3%, Lamin A splicing 14%, 12-hLO inh -7% and HPGD inh inconclusive.
Screening Cc1cccc2nc(-c3cccc(NC(=O)Cc4ccccc4)c3)cn12 returned PNC inhibitor -109*, ALDH1A1 block inconclusive, Lamin A splicing -4%, 12-hLO inh 1% and HPGD inh -24%.
`CC1CN(C(=O)CN2C(=O)c3ccccc3S2(=O)=O)CC(C)O1` (stereo unspecified) gave PNC inhibitor inconclusive, ALDH1A1 block 4%, Lamin A splicing 12%, 12-hLO inh 3% and HPGD inh -3%.
`CCOc1cc(CNC(=O)NC2COc3ccccc3C2)cc(OCC)c1OCC` (stereo unspecified) gave Lamin A splicing -4%[46 µM].
Screening CCOC(=O)c1nnn(-c2nonc2N)c1-c1ccc(OCC)cc1 returned PNC inhibitor -12, ALDH1A1 block -14%, Lamin A splicing -10%, 12-hLO inh -2% and HPGD inh 4%.
Screening O=C(O)c1cccc(NC(=S)N/N=C/c2ccccn2)c1 returned ALDH1A1 block 20µM* and Lamin A splicing -13%[46 µM].
For CC(C)(C)c1ccc(O)c(CN(Cc2cc(C(C)(C)C)ccc2O)c2ccccc2)c1 the results were ALDH1A1 block 8%[13.5 µM], 12-hLO inh 3%[11.4 µM] and HPGD inh -10%.
O=C(CC(c1ccccc1)c1ccccc1O)NCc1ccco1 (stereo unspecified) was read as PNC inhibitor 0, ALDH1A1 block 3%, Lamin A splicing inconclusive, 12-hLO inh -6% and HPGD inh 16µM*.
